Rows were chosen to be rich in hits. Some 3.8% of all compounds tested hit in one or more screens of this group.
CBFb RUNX1 block – CBF-beta/RUNX1 interaction disruption | Potency, µM (top dose mostly 59.8 µM), inactives show at the highest dose activity, negative = inhibition, most hits filed as inhibitors | AID 1477 | 230,000 tested, under 10 active | AlphaScreen CBFb-His/RUNX1-biotin binding, biochemical | Q01196+Q13951; note: % of control where 0% means no effect
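Inhibition was taken as any reduction in AlphaScreen signal from the CBF-beta–RUNX1 pair (His and biotin tags, 30 nM each), measured after compound (15 min) and bead (90 min) incubations at room temperature.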
MBNL1 CUG block – MBNL1-poly(CUG) RNA binding inhibition; Q9NR56; TR-FRET MBNL1-His/biotin-(CUG)12 binding, 665/545 ratio; Potency, µM (titrated, usually from 57.5 µM), for the others: at the highest dose activity change, negative = inhibition, most hits filed as inhibitors; actives 0.036% (n = 280,000); AID 2675; active = well fitted inhibition curve with a large enough effect in the signal ratio, with a control signal flat, not every such curve was filed as active; inconclusive = small, poorly fitted or top-dose-only effect, or effect the other way, or a change in a side signal; inactive = no such curve, though single readings can be large or run the other way; the % refers to the signal ratio; note: potency is the fitted concentration of half-maximal effect; % is set by controls: 0 for no effect and ±100 for the full control effect
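Compound titration spanned 92 nM–58 uM against the MBNL1-His/biotin-(CUG)12 complex. After 60 min at room temperature with 5 nM streptavidin-XL665 and 0.055 ng/ul terbium anti-His, ratiometric 665/545 nm emission (Ex 340 nm) normalized to controls.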
KCNH2 3.1 inh – KCNH2 3.1 (human) potassium channel inhibition; U2OS KCNH2 3.1, thallium flux FluxOr; active compounds read low; actives 0.95% (n = 340,000); activity change, % (tested at about 1.8 µM);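 active = maximum activity change below -70%; inconclusive = maximum activity change from -70% to -50%; inactive = maximum activity change above -50%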;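 note: thallium influx rate constant from kinetic fluorescence after stimulation buffer; % is set by controls: 0 for no effect and ±100 for the full control effect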
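Normalized rate constant (relative to positive and negative DMSO controls) derived from a 2 min kinetic fluorescence read after stimulation; U2OS cells expressing the 3.1 isoform via virus at 1.77 x 10^8 /mL.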
hERG WT inh – blocks the wildtype human KCNH2 potassium channel; U2OS, BacMam KCNH2, thallium flux FluxOr; active compounds read low; activity change, % at 1.84 µM; actives 0.37% (n = 340,000);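 active = maximum activity change below -70%; inconclusive = maximum activity change between -70% and -50%; inactive = maximum activity change above -50%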; note: % is set by controls: 0 for no effect and ±100 for the full control effect
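U2OS cells were transduced with wild-type KCNH2 virus (2.03 x 10^8 / mL) for 4 h at room temperature, then cultured overnight at 37 C. Thallium flux was read with FluxOr dye. Rate constants were normalized to DMSO controls.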
PLK1 PBD inh – PLK1 (human) polo-box domain binding inhibition. Potency, µM, for inactives: max response, negative = inhibition, hits mostly inhibitors. actives 2.8% (n = 360,000). P53350. Plk1 PBD binding of FITC phosphopeptide, fluorescence polarization; note: potency is the fitted concentration of half-maximal effect; series mostly up to about 57 µM; % is set by controls: 0 for no effect and ±100 for the full control effect; nearly all actives have a fitted effect of over 65% in size
Target sequence (P53350 whole entry, looked up, the tested form may be a part): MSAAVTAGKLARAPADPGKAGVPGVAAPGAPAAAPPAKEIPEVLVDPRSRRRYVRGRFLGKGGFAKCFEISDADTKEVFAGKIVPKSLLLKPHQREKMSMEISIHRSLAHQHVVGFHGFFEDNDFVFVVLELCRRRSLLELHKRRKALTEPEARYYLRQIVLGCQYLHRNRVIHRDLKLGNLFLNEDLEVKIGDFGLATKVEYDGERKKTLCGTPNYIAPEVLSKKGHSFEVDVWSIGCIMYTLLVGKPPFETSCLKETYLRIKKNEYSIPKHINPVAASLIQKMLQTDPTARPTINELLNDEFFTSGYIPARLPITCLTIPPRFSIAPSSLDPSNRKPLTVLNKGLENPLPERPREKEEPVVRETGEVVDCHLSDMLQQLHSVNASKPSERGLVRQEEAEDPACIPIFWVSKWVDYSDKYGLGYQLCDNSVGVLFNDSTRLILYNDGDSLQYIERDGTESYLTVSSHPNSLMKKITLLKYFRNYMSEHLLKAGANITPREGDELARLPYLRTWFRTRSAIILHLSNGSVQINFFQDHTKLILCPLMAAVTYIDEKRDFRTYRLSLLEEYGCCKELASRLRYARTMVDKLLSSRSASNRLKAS
VDR inhibitor – blocks the human vitamin D receptor; Potency, µM, for the others: max response, negative = inhibition, hits mostly inhibitors; VDR-SRC2-3 peptide fluorescence polarization, 2 h; actives 0.93% (n = 400,000); note: potency is the fitted concentration of half-maximal effect; % is set by controls: 0 for no effect and ±100 for the full control effect
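Two reagent solutions held at 4 deg C in the dark were dispensed, compounds pinned at 23 nl, and the mixture incubated 2 h at room temperature. Read-out: fluorescence polarization of VDR–SRC2-3 peptide binding.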
The depositor's hits bear a star; ? = inconclusive; . = no result shown. Unless noted, calls come from the whole dose curve; as a rule, active = well fitted curve in the direction sought with a large enough effect; inconclusive = small, poorly fitted or top-dose-only effect, or another doubt; inactive = no such curve, though single readings can be large; an effect the other way counts as inactive or inconclusive.

SMILES | CBFb RUNX1 block | MBNL1 CUG block | KCNH2 3.1 inh | hERG WT inh | PLK1 PBD inh | VDR inhibitor
COc1ccc(C(=O)NCCC(=O)N2CCC3(CC2)NCCc2[nH]cnc23)cc1 | . | 0% | 12 | -19 | 27µM* | ?
Cc1cc2oc(C(=O)Nc3sc4c(c3C(=O)NCC3CCCO3)CCCC4)cc(=O)c2cc1C (stereo unspecified) | . | . | . | . | . | 1%
O=C(CC(Nc1ccc(Cl)cc1Cl)C(=O)O)c1ccccc1 (stereo unspecified) | 3% | -6% | 3 | -22 | -6% | 79µM*
O=C1CC(=C(c2ccccc2)c2ccccc2)C(=O)N1CCCCN1CCN(c2cccc(Cl)c2)CC1 | -15% | -1% | -74* | -75* | -9% | 15%
CC[C@H](C)[C@H](NC(=O)[C@H](CCC(=O)O)NC(=O)[C@H](CO)NC(=O)[C@@H](NC(=O)[C@@H](N)CO)C(C)C)C(=O)N[C@@H](CCC(N)=O)C(=O)N[C@@H](CC(C)C)C(=O)N[C@@H](CCSC)C(=O)N[C@@H](Cc1cnc[nH]1)C(=O)N[C@@H](CC(N)=O)C(=O)N[C@@H](CC(C)C)C(=O)NCC(=O)N[C@@H](CCCCN)C(=O)N[C@@H](Cc1cnc[nH]1)C(=O)N[C@@H](CC(C)C)C(=O)N[C@@H](CC(N)=O)C(=O)N[C@@H](CO)C(=O)N[C@@H](CCSC)C(=O)N[C@@H](CCC(=O)O)C(=O)N[C@@H](CCCNC(=N)N)C(=O)N[C@H](C(=O)N[C@@H](CCC(=O)O)C(=O)N[C@@H](Cc1c[nH]c2ccccc12)C(=O)N[C@@H](CC(C)C)C(=O)N[C@@H](CCCNC(=N)N)C(=O)N[C@@H](CCCCN)C(=O)N[C@@H](CCCCN)C(=O)N[C@@H](CC(C)C)C(=O)N[C@@H](CCC(N)=O)C(=O)N[C@@H](CC(=O)O)C(=O)N[C@H](C(=O)N[C@@H](Cc1cnc[nH]1)C(=O)N[C@@H](CC(N)=O)C(=O)N[C@@H](Cc1ccccc1)C(=O)N[C@H](C(=O)N[C@@H](C)C(=O)N[C@@H](CC(C)C)C(=O)NCC(=O)O)C(C)C)C(C)C)C(C)C | 9% | . | . | . | . | -2%
Cc1noc(C)c1-c1nccc(N(C)Cc2ccco2)n1 | . | . | . | . | . | 45µM*
Cc1ccc(NC(=O)CN2C(=O)N/C(=C/c3cc(C)n(-c4ccc(C(=O)O)cc4)c3C)C2=O)cc1 | ? | ? | 12 | 2 | -29% | -6%
CSCC[C@H](N)C(=O)N[C@@H](CCCN=C(N)N)C(=O)N[C@@H](Cc1ccccc1)C(=O)N[C@@H](Cc1ccccc1)C(=O)N[C@H](C(=O)O)C(C)C | 10% | . | . | . | . | -4%
S=c1[nH]c2ccccc2s1 | ? | . | . | . | . | 35µM*
Cc1cccc(NC(=O)C2CCCN(S(=O)(=O)c3ccc4c(c3)CCCC(=O)N4)C2)c1 (stereo unspecified) | . | . | . | . | . | 3%
CC(=O)OCCCNc1cc(Sc2ccc(C)cc2)c2nonc2c1[N+](=O)[O-] | 2% | ? | . | 10 | ? | ?
COc1cccc(C(=O)Nc2ccccc2-c2nc(-c3ccc(C)cc3)no2)c1 | . | . | . | . | . | 21%
Cc1cc(C)cc(-n2ncc3c2CCCC3NC(=O)CN2CCCC2=O)c1 (stereo unspecified) | . | -3% | 8 | -17 | 30µM* | ?
N#CC1=C(S)N(c2ccccc2)C(c2ccc(-c3ccccc3Cl)o2)NC1=O (stereo unspecified) | -14% | -4% | -26 | -17 | 19µM* | 40µM*
CCCC(=O)c1cc(F)c(N2CCOCC2)cc1C | 9% | -9% | -5 | 13 | 24µM* | -6%
CC(=O)N1c2ccc(S(=O)(=O)N3CCCC3)cc2CC1C(=O)NCc1cccc(F)c1 (stereo unspecified) | . | 1% | 1 | 7 | 24µM* | -31%
O=C(CSc1nccn1Cc1ccc(F)cc1)NCc1ccc(F)cc1 | . | . | . | . | . | 2%
COc1ccccc1Nc1nc2c(s1)CCC2 | -4% | 7% | . | 5 | 27µM* | -18%
CCc1ccc2nc(NC(=O)Cn3cnc4ccccc4c3=O)sc2c1 | 5% | -6% | -4 | 1 | 0% | 17%
O=C(CNC(=O)C1CCCCC1)OCC(=O)c1ccccc1 | . | . | . | . | . | -19%
Cn1nnnc1SCC(=O)c1ccc(Br)s1 | 1% | ? | 0 | -1 | ? | ?
COc1ccc(OC)c2cc3ccccc3cc12 | . | . | -2 | -5 | 2.7µM* | ?
COc1cc(/C=C2/C(=N)N3C(SC)=NSC3=NC2=O)ccc1OC(=O)c1ccco1 | . | 9% | -7 | 4 | ? | ?
c1ccc(C2=Nn3c(nnc3-c3ccco3)SC2)cc1 | 1% | 6% | . | 4 | 30µM* | -2%
CCOC(=O)c1c(C)cc(O)c(C)c1O | . | . | . | . | . | -3%
SMILES | CBFb RUNX1 block | MBNL1 CUG block | KCNH2 3.1 inh | hERG WT inh | PLK1 PBD inh | VDR inhibitor
Cn1c(N)c(C(=O)COC(=O)CSc2cccc3cccc(Cl)c23)c(=O)n(C)c1=O | -9% | 33% | -21 | 5 | 27µM* | 5%
CCN(CC)C(=O)c1sc2c(c1C)c(=O)n(-c1ccc(C)c(C)c1)c(=O)n2CC(=O)Nc1ccc(F)cc1 | . | . | . | . | . | -1%
CCOc1cc(C2c3c(oc4ccc(F)cc4c3=O)C(=O)N2Cc2ccco2)ccc1O (stereo unspecified) | . | . | . | . | . | -4%
CC(c1n[nH]c(=S)n1Cc1ccccc1)N(C)C (stereo unspecified) | -2% | -4% | -6 | 2 | 19µM* | ?
O=C(O)CC/C(=N\NC(=O)c1ccccc1)c1cccs1 | 5% | 7% | -4 | -26 | 2% | -5%
COc1cccc(CNC(=O)C23CN(Cc4ccccc4)CC2C(c2ccc([N+](=O)[O-])cc2)=NO3)c1 (stereo unspecified) | -25% | ? | -102* | -1 | -8% | -19%
O=C(CCn1cnc2onc(-c3ccc(F)cc3)c2c1=O)N1CCN(c2cccc(Cl)c2)CC1 | . | . | . | . | . | 3%
CCCc1cc(C(=O)Nc2sc(C)c(CC)c2C#N)no1 | ? | -16% | -25 | 7 | 27µM* | ?
Cc1ccc(NC(=O)c2sc3ncnc(N4CCN(c5ccccn5)CC4)c3c2C)c(C)c1 | . | 149% | -114* | -73* | 2% | 1%
COc1cc(NC(=O)C/C(C)=N/NC(=O)C(=O)NCCO)c(OC)cc1Cl | -2% | 0% | 7 | -3 | 27µM* | -30%
COCC(C)NC(=O)CCS(=O)(=O)c1nc(-c2ccc(OC)cc2)cc(C(F)(F)F)n1 (stereo unspecified) | 8% | 3% | -10 | 7 | ? | 79µM*
COc1ccc(OC)c(S(=O)(=O)CC(=O)c2cc3ccc(OC)cc3oc2=O)c1 | . | ? | 3 | 1 | -3% | -9%
CC(C)(C)c1ccc(COC(=O)Nc2ccc(F)cc2)cc1 | 0% | ? | 20 | 0 | 3% | -25%
COc1cc(C(=O)NC(=S)Nc2ccccc2[N+](=O)[O-])cc(OC)c1OC | -11% | 16% | -9 | . | 21µM* | -20%
Cc1ccc(CCNS(=O)(=O)c2ccc3c(c2)C(C)(C)C(=O)N3C)cc1 | . | -2% | -9 | -7 | 5% | 1%
Nc1ccc(N2CCCCC2)c(S(=O)(=O)Nc2ccc(Cl)cc2)c1 | -16% | . | -5 | -2 | -12% | -20%
CCc1cccc(C)c1NC(=O)COCc1cc(-c2ccc3c(c2)OCO3)on1 | . | . | . | . | . | 5%
Cc1ccc2nc(CCl)[n+]([O-])c(-c3ccccc3)c2c1 | . | 0% | -6 | -4 | 3.4µM* | ?
CCOc1ccccc1NC(=O)C(=O)/C=C(\O)c1cc(OC)ccc1OC | -13% | 1% | -3 | 9 | 21µM* | ?
COc1cccc(CS(=O)(=O)c2nnnn2-c2ccccc2)c1 | -8% | . | . | . | . | ?
CC(C)(C)c1ccc(C(=O)NCCCN2CCN(CCCNC(=O)c3ccc(C(C)(C)C)cc3)CC2)cc1 | 0% | -14% | -114* | -6 | 0% | -12%
CCCC[C@@H]1C=C(C(=O)O)[C@H](c2ccc(Cl)c(Cl)c2)N1S(=O)(=O)c1ccc(C)cc1 | . | . | 0 | -9 | 30µM* | ?
COc1ccccc1N1CCN(C(=O)c2ccc(C(C)(C)C)cc2)CC1 | 1% | -3% | -1 | 5 | 2.7µM* | ?
CCCc1ccccc1OCCNC(C)=O | 5% | 2% | -7 | 0 | 3.4µM* | ?
CCCCC1(C)Cc2ccccc2C(=S)N1 (stereo unspecified) | -14% | 0% | 12 | -5 | -12% | -13%

Screens: PubChem, National Center for Advancing Translational Sciences (NCATS)
